# Assay outcomes: PubChem, National Center for Advancing Translational Sciences (NCATS)
# An excerpt weighted towards active compounds, which were near 8% of everything screened.
# KB-V1 MDR tox: qHTS assay for MDR1-selective chemotherapeutics: Primary screen using the drug-selected MDR subline cells KB-V1 | KB-V1 MDR cells viability, CellTiter-Glo, 72 h | Potency, µM (highest dose often 46.1 µM), usual class: cytotoxic | 400,000 compounds, 3.4% hits | AID 1347076, 2019; further: on the % scale 0 is the no-effect control and ±100 the full control effect; nearly all actives have a fitted effect of over 60% in size
#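 qHTS viability screen in drug-selected KB-V1 MDR cells: 72 h compound treatment at 37 degrees C, ATP luminescence end point.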
# HT1080 IDH1KD tx: qHTS for induction of synthetic lethality in tumor cells producing 2HG: qHTS for the HT-1080-IDH1KD cell line; 360,000 compounds, 2% hits; HT-1080 IDH1 knockdown viability, ATP luminescence, 48 h; AID 686971, 2013; Potency, µM (highest dose often 46.1 µM), inactives show at the top dose activity, negative = toxicity, actives largely listed as cytotoxic;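 further: 0% = DMSO wells and -100% = cell-free medium wells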
#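 In this qHTS, HT-1080 cells depleted of IDH1 are exposed for 48 h at 37 °C to compound titrations. Toxicity is scored from CellTiter-Glo luminescence, with DMSO as full viability and medium alone as none.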
# MCF10A rerep: A quantitative high throughput screen for small molecules that induce DNA re-replication in MCF 10a normal breast cells | MCF 10A DNA re-replication, Hoechst nuclear intensity, 48 h | Potency, µM (top dose mostly 46.1 µM), for the others: at the highest dose activity, positive = re-replication, hits mostly activators | 350,000 compounds, 2.9% hits; further: % of control where 0% means no effect; nearly all actives have a fitted effect of over 50% in size
# KB-3-1 tox: qHTS assay for MDR1-selective chemotherapeutics: Primary screen using the parental adenocarcinoma cell KB-3-1 | KB-3-1 viability, CellTiter-Glo ATP luminescence, 72 h | Potency, µM (top dose mostly 46.1 µM), usual class: cytotoxic | 400,000 compounds, 1.4% hits | AID 1347075, 2019; further: on the % scale 0 is the no-effect control and ±100 the full control effect; nearly all actives have a fitted effect of over 60% in size
#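 72 h, 37 °C compound treatment of KB-3-1 parental cells; CellTiter-Glo added, 10 min, luminescence read. Data corrected against DMSO-only plates and normalized before curve fitting.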
# SW480 rereplic: A quantitative high throughput screen for small molecules that induce DNA re-replication in SW480 colon adenocarcinoma cells; SW480 DNA re-replication, Hoechst DNA content imaging, 48 h; Potency, µM (top dose mostly 46.1 µM), without a hit: at the highest dose re-replication activation, usual class: activators; 340,000 compounds, 1.8% hits; AID 624297, 2012; further: % of control where 0% means no effect; nearly all actives have a fitted effect of over 55% in size
#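 Image-based read-out: total Hoechst fluorescence of nuclei (405 nm excitation, 500-530 nm emission), with hits raising the fraction of high-intensity nuclei. SW480 colon cells incubated 48 hr with compounds at 37 C.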
# HT1080NT lethal: qHTS for induction of synthetic lethality in tumor cells producing 2HG: qHTS for the HT-1080-NT fibrosarcoma cell line. 360,000 compounds, 1.6% hits. HT-1080-NT fibrosarcoma viability, CellTiter-Glo ATP luminescence, 48 h. Potency, µM (titrated, usually from 46.1 µM), inactives show at the highest dose activity, negative = less viability, actives largely listed as cytotoxic;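 further: NT is the 2HG producing partner of a matched IDH1 knockdown line; 0% = DMSO-treated cells and -100% = media-only wells without cells; nearly all actives have a fitted effect of over 55% in size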
#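 Read-out is CellTiter-Glo luminescence after 10 minutes at room temperature, following 48 hours' compound treatment of HT-1080-NT cells (750 cells/well, RPMI, 5% FBS, 37 degrees C).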
# * = called active by the depositor; i = inactive; ? = inconclusive; / = no result given; [ ] = dose if it differs, or a comment. The call rests on the fitted dose curve; in most records, active means well fitted curve in the direction sought with a large enough effect; inconclusive means small, poorly fitted or top-dose-only effect, or another doubt; inactive means no such curve, though single readings can be large; an effect the other way counts as inactive or inconclusive. Potency means the concentration at half of the fitted maximal effect.
SMILES,KB-V1 MDR tox,HT1080 IDH1KD tx,MCF10A rerep,KB-3-1 tox,SW480 rereplic,HT1080NT lethal
CCC(C)NCCCCOc1cc(C)cc(C(C)C)c1 (configuration not stated),?,?,0%,i,?,?
COc1ccc(N=c2cc(-c3ccc(O)cc3)oc3ccccc23)cc1,?,16µM*,?,?,0%,15µM*
CCC(CC)c1nn2c(N)c(/C=C3\C=Nc4ccccc43)c(=O)nc2s1,i,-6%,3.3µM*,i,?,-8%
Cc1ccc(F)c([C@H]2[C@@H]3C=CCC[C@@]3(C)C(=O)N2Cc2ccccc2)c1,i,-3%,23µM*,i,-4%,-4%
COc1ccc(C(O)Cn2ccsc2=NC(C)=O)cc1 (configuration not stated),?,12µM*,?,?,?,?
CC(NC(N)=O)C(=O)Nc1ccc(Cl)c(S(=O)(=O)Nc2ccc(Cl)cc2)c1 (configuration not stated),i,-2%,1%,i,-3%,13%
O=S(=O)(c1ccc(SCCOc2ccccc2)nc1)N1CCCC1,i,9%,1%,i,-3%,0%
Clc1ccc(-c2c[n+](Cc3ccc(Br)cc3)c3n2CCCCC3)cc1,i,?,14%,?,3%,?
CCCc1nn(C)c(C(=O)Nc2ccccc2)c1Cl,18µM*,8%,15%,i,-2%,16%
CCOc1ccccc1/C=N\Nc1cnn(Cc2ccccc2)c(=O)c1Cl,i,-24%,?,i,11%,-5%
O=C(O)c1cc([N+](=O)[O-])c(Sc2nc3ccccc3[nH]2)c([N+](=O)[O-])c1,?,3%,1%,i,?,-13%
Cc1nnc(NC(=O)c2sc3nc(-c4cccs4)cc(C(F)(F)F)c3c2N)s1,13µM*,-5%,?,i,4%,-23%
Cc1ccc2nc(SCC(=O)Nc3cccc(F)c3)nc(=O)n2c1,9.2µM*,2%,8%,?,-6%,8%
CCC(C)(C)n1nnnc1C(C(C)C)N(Cc1cccnc1)Cc1ccco1 (configuration not stated),i,-7%,11%,i,-37%,17%
CCOC(=O)N1CCN(c2ccc([N+](=O)[O-])cc2F)CC1C (configuration not stated),23µM*,-6%,20%,i,-2%,0%
CN(C(=O)C1=CC(c2ccc3c(c2)OCO3)=NS(=O)(=O)N1C)c1ccccc1,i,/,/,i,/,/
COc1ccc(NC(=O)c2noc(C(C)C)c2[N+](=O)[O-])cc1,i,?,?,i,?,23µM*
N#Cc1cnn2c(N)c(-c3ccc(Cl)cc3)cnc12,4.1µM*,-10%,-20%,?,?,?
CCc1ccc(S(=O)(=O)ON2C(=O)c3ccccc3C2=O)cc1,i,-25%,18µM*,i,?,-24%
Cc1ccc(-c2ccc(CN3C(C(C)C)C(=O)N(Cc4cn(CCC5OCCO5)nn4)CCS3(=O)=O)cc2)c(C)c1 (configuration not stated),?,23µM*,/,?,/,?
COc1ccc(C(=O)NNC2=C(C(=O)C(F)(F)F)CCC2)cc1,?,?,?,?,?,-29%
O=C(c1noc2c1CCc1ccccc1-2)N1CCOCC1,16µM*,-20%,-9%,i,-10%,2%
COc1ccc(C2(O)C(=O)Nc3ccc(C)cc32)cc1 (configuration not stated),?,9%,-3%,i,-1%,8%
COc1cc2c(cc1OC)C(C1C(=O)CCCC1=O)N(C(=O)CCl)CC2 (configuration not stated),i,0%,9%,i,-8%,3%
